CHO-K1 Ca PAM: nonselective activator or artifact in parental CHO-K1 calcium assay | ATP EC20, Fluo-8 calcium fluorescence; 0% at ATP EC20, 100% at ATP max | AID 602247 | 360,000 compounds, 0.02% hits | activation, % at 3 µM;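 active = activation above the run cutoff, the mean activation of all test compounds plus 3 SD, cut at about 40% in these data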;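 also: peak over basal fluorescence ratio in a 140 s read after ATP addition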
ANO1 activ: mouse TMEM16A channel activation, primary screen; Q8BHY3; HEK293 TMEM16A/YFP-H148Q/I152L, iodide quench fluorescence; active compounds read low; B-score at 10 µM; 340,000 compounds, 0.3% hits;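 active = fluorescence-ratio B-score plate-corrected deviation score at least 3 library SD below zero, with starting fluorescence score within 5 deviations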;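 also: channel opened by trigger with iodide after compound preincubation; score built on the fluorescence ratio of max minus min over baseline; more negative score means more quench and so TMEM16A activation or potentiation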
NTR1 agonist: activates human neurotensin receptor 1 | 330,000 compounds, 0.17% hits | NTR1-U2OS beta-arrestin-GFP spot imaging, agonist mode | activation, % at 20 µM | P30989;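 active = activation at or above 40% of the spot to cytoplasm intensity ratio, with at least 20 cells analyzed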;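 also: 0% = DMSO without peptide and 100% = 100 nM NTR1 peptide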
CHO-K1 Ca antag: M1 antagonist counterscreen hit in parental CHO-K1 cells | ATP-induced calcium, Fluo-8 fluorescence | inhibition, % at 3 µM | 360,000 compounds, 0.6% hits | AID 602250;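 active = inhibition above a per-plate cutoff, the plate's mean sample inhibition plus 3 SD, cut at about 24% in these data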;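 also: 0% = DMSO plus EC80 ATP and 100% = DMSO alone without ATP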
M1 ag parental: M1 agonist counterscreen hit in parental CHO-K1 cells. Fluo-8 calcium fluorescence; scaled to maximal ATP response, vehicle zero. activation, % at 3 µM. 360,000 compounds, 0.48% hits; in the data active = activation above about 15%;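 also: untransfected CHO-K1 host cells lacking M1 receptor as counterscreen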
TMEM16A inh: inhibitors of mouse TMEM16A calcium-activated chloride channel. normalized B-score (activity score, 25-100; higher = stronger inhibition) at 10 µM. AID 588511. 310,000 compounds, 1.2% hits. HEK293 TMEM16A/YFP iodide influx fluorescence, ionomycin;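 active = ratio plate-corrected score three or more library SD toward inhibition, starting fluorescence score within five deviations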;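 also: score derived from kinetic fluorescence span divided by baseline fluorescence per well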
* marks the source's active call; other numbers are inactive results; i = inactive; nt = no result shown. Sampled rows, rich in hits. Any-hit rate of the full collection: about 2.2%.

SMILES	CHO-K1 Ca PAM	ANO1 activ	NTR1 agonist	CHO-K1 Ca antag	M1 ag parental	TMEM16A inh
Cc1ccc2nc(-c3ccc(F)cc3)c(CC3CCCCC3)n2c1	-8	nt	nt	5	0	nt
O=c1c2ccccc2nc(SCc2cccc(F)c2)n1-c1cccc(S(=O)(=O)N2CCCC2)c1	-15	i	0	27*	0	i
CC[n+]1c(/C=C/c2cc([N+](=O)[O-])ccc2O)ccc2ccccc21	-6	i	2	24*	0	i
CN(/N=C/c1cc(Cl)cc(Cl)c1O)C(=S)NC(C)(C)C	-8	i	0	2	1	100*
Cc1ccc(NC(=S)NCC(C)CSc2ccc(Cl)cc2)cc1 (stereo unspecified)	20	i	14	-19	3	i
CCOC(=O)c1c(NC(=O)CSc2nc3ccccc3s2)sc(C(C)=O)c1C	7	i	2	-4	5	25*
O=C(c1ccc(Oc2ccc([N+](=O)[O-])cc2)cc1)N1CCCCCC1	-7	i	2	12	10	25*
CCOC(=O)[C@H]1[C@H]2COc3ccc(Cl)cc3[C@@H]2N2C(=O)c3ccc(F)cc3NC(=O)[C@@]12C	0	-13*	-3	-14	-1	i
COCCn1c2nc(=O)n(-c3ccccc3)c(=O)c-2nc2ccccc21	8	nt	nt	10	73*	nt
COc1ccc(OC)c(NS(=O)(=O)c2ccc(-n3cccn3)cc2)c1	-10	nt	nt	26*	2	nt
COC(=O)c1ccc(CNC(=O)CC[C@H]2O[C@@H](n3cc(C)c(=O)[nH]c3=O)C[C@@H]2O)cc1	8	nt	nt	-10	1	nt
COc1ccc(Cl)cc1NC(=O)COC(=O)CNC(=O)c1ccc([N+](=O)[O-])c(C)c1	10	i	0	4	2	i
C=CCN(CC=C)Cc1cc(=O)oc2ccccc12	0	nt	nt	-11	0	nt
Cc1nn(-c2ccccc2)c(C)c1/C=N/NC(=O)CSc1nnc(SCc2ccccc2Cl)s1	15	i	1	0	0	i
CN(Cc1ccccc1)C(=O)c1[nH]cnc1C(=O)NCc1ccccc1	8	-8.1*	-2	-14	0	nt
O=C(O)CC(C(=O)O)C(=Cc1ccccc1)c1ccccc1 (stereo unspecified)	-10	nt	nt	-5	0	nt
Cc1ccc(Nc2nc(N)nc(N)c2N=O)cc1C	10	nt	nt	-2	0	nt
O=C(Nc1ccc(Cl)c(Cl)c1)c1ccccc1	-19	i	-1	-3	0	i
COc1ccc(C(=O)c2[nH]c(N)c(C(=O)NCCc3c[nH]c4ccccc34)c2-c2ccc(Cl)c(F)c2)cc1	22	nt	nt	-20	1	nt
O=C(COc1ccc2c(c1)OCO2)Nc1ccccc1F	9	i	-2	2	0	i
COc1cccc(/C=C2\Oc3cc(OCC(=O)N4CCCC4)ccc3C2=O)c1OC	-5	-38*	3	-9	2	i
CCOC(=O)C1CCN(S(=O)(=O)c2ccc(C)c(C)c2)CC1	5	i	2	12	17*	i
COc1ccccc1N1CCN(C2CCCCC2NS(=O)(=O)c2ccc(Cl)cc2)CC1 (stereo unspecified)	12	-33*	5	2	1	i
COc1cc(NC(=O)CN2C(=O)COc3ccccc32)cc(OC)c1	3	i	nt	-4	1	nt
O=C(CN(C(=O)c1ccc(Cl)cc1)N1C(=O)C2C3C=CC(C3)C2C1=O)c1cccs1 (stereo unspecified)	2	i	0	-15	5	i
SMILES	CHO-K1 Ca PAM	ANO1 activ	NTR1 agonist	CHO-K1 Ca antag	M1 ag parental	TMEM16A inh
O=C(Cn1ncc2c3ccccc3n(Cc3ccccc3F)c2c1=O)NCCCN1CCCC1=O	13	-5.2*	0	-10	1	i
CC(CCc1ccccc1)NC(=O)COC(=O)c1ccccc1O (stereo unspecified)	15	i	0	-9	16*	i
CCc1nc2ccc(C(=O)NCCOc3ccc(OC)cc3)cn2c1N(C)C(=O)Cc1ccccc1	-13	nt	nt	0	1	nt
CC(C)n1cc(C#N)c(N)n1	9	i	nt	-14	2	nt
CCOc1ccc(-n2cc(C(=O)c3cc(Cl)ccc3O)cc(C#N)c2=O)cc1	10	i	3	2	9	25*
O=C1CCN2C=Nc3cccc4ccc1c2c34	-8	i	-1	-2	18*	i
Clc1cccc2sc(-c3nnc(-c4ccccc4)o3)c(Cl)c12	-7	i	2	26*	0	i
CC1=C(C(=O)N2CCOCC2)C(c2ccc(Cl)cc2)NC(=S)N1 (stereo unspecified)	14	i	2	7	20*	i
CCS(=O)(=O)c1ccc(-c2csc(-c3ccccc3)n2)c(Cl)c1Cl	19	i	4	-14	0	25*
CC[C@H](C)[C@@H](C(=O)NCCCCCCCCCCC(=O)N1CCN(C(=O)OC(C)(C)C)CC1)n1cc(CCCCN=C(NC(=O)OC(C)(C)C)NC(=O)OC(C)(C)C)nn1	nt	nt	63*	nt	nt	i
CCOc1cccc2cc(C(=O)Oc3ccc(OC)cc3)c(=O)oc12	20	i	-1	-1	16*	i
CCc1cccc2c1NC(=O)C21N2CCCC2C(C(=O)c2ccc3ccccc3c2)C12C(=O)Nc1ccccc12 (stereo unspecified)	-11	i	23	23	0	i
Clc1ccc(CN2CCN(c3ncnc4scc(-c5cccs5)c34)CC2)cc1	22	i	6	-12	0	25*
